Compound activity (PubChem BioAssay)
3CLpro inhibitor: SARS-CoV 3CLpro protease inhibition; AID 1706; inhibition, % at 6 µM; recombinant SARS-CoV 3CLpro, quenched FRET peptide cleavage; 0.14% of 290,000 active; in the data active = inhibition above about 12%
Mtb hypoxia rep: Mtb hypoxia fluorescent reporter inhibition. M. tuberculosis hypoxia-regulated fluorescent reporter, fluorescence. fluorescence inhibition, % (no concentration beside the values). 0.1% of 300,000 active. AID 1159583; in the data active = fluorescence inhibition mostly above about 23%, no sharp cut-off; inactive = mostly below about 17%
DUSP3 inh: DUSP3 (human) phosphatase inhibition | 0.52% of 290,000 active | inhibition, % at 13.3 µM | recombinant VHR phosphatase, pNPP absorbance; in the data active = inhibition above about 50%
Target sequence (P51452 whole entry, looked up): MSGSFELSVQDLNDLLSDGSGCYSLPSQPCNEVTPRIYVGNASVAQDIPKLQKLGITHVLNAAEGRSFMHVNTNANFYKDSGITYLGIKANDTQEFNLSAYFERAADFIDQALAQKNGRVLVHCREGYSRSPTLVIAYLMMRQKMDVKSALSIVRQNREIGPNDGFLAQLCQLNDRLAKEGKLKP
FadD28 FP inh: blocks FadD28 binding to the bisubstrate probe. fluorescence polarization. inhibition, % at 12.5 µM. 0.22% of 360,000 active. AID 588549; in the data active = inhibition above about 8.5%, passing the limit was not always enough
BioA inh: blocks M. tuberculosis BioA enzyme activity; purified M. tuberculosis BioA enzyme, plate reader; inhibition, % at 9.99 µM; 0.096% of 360,000 active; AID 602481; in the data active = inhibition above about 40%
Starred values were filed as active, the others as inactive; · = no result shown. Only some compounds are listed: those with a hit (about 0.7% of all), similar ones and a draw of the others.

SMILES | 3CLpro inhibitor | Mtb hypoxia rep | DUSP3 inh | FadD28 FP inh | BioA inh
CC(=O)Nc1nnc(SCC(=O)Nc2nc(C)cs2)s1 | -0.2 | 13.9 | -40.5 | -3.9 | 0.2
Cc1cc(/C=C2\SC(=S)NC2=O)c(C)n1-c1cccc(O)c1 | 2.8 | 4.3 | 13.1 | 16.7* | ·
CN(N=Cc1cccc(Br)c1)C1=NS(=O)(=O)c2ccccc21 | · | -1.2 | · | · | ·
C=CCn1c(NCc2cc(C)ccc2O)nc2ccccc21 | -2.5 | 8.4 | 50.3* | -4.4 | -0.2
CCN(CC)c1ccc2nc3ccccc3[n+](CC)c2c1 | 0.9 | · | -13.5 | -0.5 | 7.1
CCN(CC)c1ccc(/C=C2\C(=O)c3ccc(C(=O)O)cc3C2=O)cc1 | -5.3 | 4.1 | -8.5 | 25.1* | ·
O=C(c1ccc2c(c1)OCO2)N1CCN(c2ccc(Cl)cc2)CC1 | -2.6 | 8.8 | -0.8 | 0.3 | ·
CCC(=NNC(=O)C1CCCC1)c1ccc(Br)cc1 | · | 5.0 | · | · | ·
Cc1cc(C)c(C(=O)NNC(=O)c2cccnc2)c(C)c1 | -8.0 | 12.1 | 56.2* | -2.1 | -1.4
O=C1CCCC/C1=C\Nc1ccc(C(=O)O)c(O)c1 | -2.5 | · | 17.2 | 30.7* | ·
Cc1csc(=NN=Cc2ccccc2)n1Cc1ccco1 | · | 9.4 | · | · | ·
O=C(C[C@@H]1C[C@@H]2c3cc(NC(=O)c4cccnc4)ccc3O[C@@H]2[C@H](CO)O1)NCc1ccccn1 | · | · | · | · | 33.5
CCOC(=O)C1C2COc3ccc(Br)cc3C2N2C(=O)CNC(=O)[C@@]12C (some centres undefined) | · | -7.0 | · | · | ·
COc1cc(CCCN2C(=O)C(=O)NCC2CCCCN)cc(OC)c1OC (centres undefined) | · | 16.3 | · | · | ·
CCOC(=O)c1sc(NC(=O)c2ccc(Cl)s2)cc1C | 0.3 | · | 1.2 | -2.6 | -0.6
CCOC(=O)CSc1nnc2n(Cc3ccccc3)c(=O)c3c4c(sc3n12)CCC4 | 5.3 | · | 51.7* | -1.5 | 0.4
CCC(C)NC(=O)NCc1ccccc1F (centres undefined) | 0.0 | 16.2 | 56.3* | -0.3 | -0.2
Cc1ccc(CCNC(=O)C2CCCN(S(=O)(=O)c3c(C)noc3C=CN(C)C)C2)cc1 (centres undefined) | · | 4.1 | · | · | ·
O=C(c1ccc(OC2CCN(CCc3ccccc3)CC2)cc1)N1CCCC(CCCO)C1 (centres undefined) | -4.2 | -1.7 | -3.6 | -0.2 | 0.2
CS(=O)(=O)N1CCN(c2ccc([N+](=O)[O-])c(NCc3ccc(Cl)cc3)c2)CC1 | 0.6 | 8.5 | 89.6* | -0.5 | 3.1
Cc1sc2ncnc(N3CCC(C(=O)NNC(=O)COc4ccccc4Cl)CC3)c2c1C | · | -1.3 | · | -3.3 | ·
C[n+]1c2ccccc2nc2ccc(NCCO)cc21 | 5.6 | · | · | 43.6* | 5.9
O=S(=O)(c1ccc(Nc2ccc(-c3ccc4c(c3)OCCO4)nn2)cc1)N1CCCC1 | 0.8 | -0.2 | 35.2 | 11.4* | -0.3
CCC(NC(=O)NC1=NCCS1)(C(F)(F)F)C(F)(F)F | 0.6 | 12.1 | 57.4* | -3.1 | -0.6
CC(Sc1nnc(CNc2cccc3ccccc23)n1-c1ccccc1)C(=O)N/N=C/c1ccco1 (centres undefined) | 1.5 | · | 13.2 | 25.1* | -1.9
SMILES | 3CLpro inhibitor | Mtb hypoxia rep | DUSP3 inh | FadD28 FP inh | BioA inh
CCCOC(=O)c1ccc(Cl)c(NC(=O)c2cccnc2)c1 | -0.3 | 3.2 | 20.4 | · | ·
CCOC(=O)c1ccc(NC(=S)N(CCN(C)C)Cc2cccs2)cc1 | 0.3 | 11.3 | 9.9 | 10.2* | ·
O=C1NN(c2ccccc2)C(=O)/C1=C/c1ccc(Sc2cccc3ccccc23)o1 | 2.8 | -4.2 | 51.3* | 0.7 | ·
COC(=O)[C@@]1(Cc2ccc(F)cc2)C2c3cc(C(=O)N(C)C)n(Cc4ccc(OC)c(OC)c4)c3CC2CN1C(=O)c1ccccc1 (some centres undefined) | · | -1.5 | · | · | ·
COc1ccc(OC2C=CC(c3ccccc3)OC2COC(=O)CCC(C)=NOC(C)c2cn(C3COCC3O)nn2)cc1 (centres undefined) | · | 0.7 | · | · | ·
Cc1ccc(-c2nn3c(C)nnc3c3ccccc23)cc1S(=O)(=O)NCCN1CCOCC1 | 2.1 | 5.1 | 52.4* | -1.4 | -0.2
CC(C)CNS(=O)(=O)c1ccc(CCC(=O)NC2CCCC2)cc1 | 2.0 | 13.0 | 51.7* | -0.5 | -1.9
CCCOC(=O)c1cc(-c2ccc(/C=C3/C(=O)N(C)C(=O)C(C#N)=C3C)o2)ccc1Cl | 8.7 | -2.8 | · | -0.3 | 3.6
OCC1(CCc2ccccc2)CCN(C/C=C/c2ccccc2)CC1 | -6.2 | 5.8 | 55.5* | -4.3 | 3.8
CN(C(=O)COC(=O)c1cc([N+](=O)[O-])ccc1N1CCCC1)C1CCS(=O)(=O)C1 (centres undefined) | -0.8 | -0.7 | 51.2* | -2.3 | ·
Cc1noc(C)c1NC(=O)Nc1cccc2c1OC(CN(C)S(C)(=O)=O)C(C)CN(C(C)CO)C2=O (centres undefined) | · | 10.6 | · | · | ·
COc1ccc(C(=O)Oc2ccc(/C=N/Nc3ccc(Cl)c(C(=O)O)c3)cc2OC)cc1 | 9.8 | · | 21.1 | 9.5* | 4.8
CCCC(=O)Nc1c2c(nn1-c1cccc(C)c1C)CS(=O)(=O)C2 | -2.0 | -0.4 | 13.3 | -3.0 | -0.1
O=C1C2C3C=CC(CC3)C2C(=O)N1N=Cc1c[nH]c2ccccc12 (centres undefined) | · | -6.7 | · | · | ·
O=C(NCc1ccccc1F)C1CCCN1S(=O)(=O)c1ccc(F)cc1 (centres undefined) | 2.6 | -2.1 | 58.7* | 0.4 | 0.9
CCn1c(SCC(=O)NN=C(C)c2ccncc2)nc2ccccc21 | · | 0.1 | · | · | ·
Brc1ccc(-c2csc(NN=Cc3cccnc3)n2)cc1 | · | -0.1 | · | · | ·
CSCCC(NC(=O)NCc1ccccc1F)C(=O)O (centres undefined) | · | 8.8 | · | · | ·
COc1ccc(CNC(=O)CC2C(=O)N(C3CCCCC3)CC2Cc2ccccc2)cc1 (centres undefined) | · | 0.5 | · | · | ·
O=C(Nc1cccnc1)c1ccccc1Oc1ccccc1 | 1.4 | · | -5.7 | -1.2 | 4.3
CC(C)(C)NS(=O)(=O)c1ccc(CCC(=O)Nc2ccc3c(c2)OCCO3)cc1 | 3.5 | 7.0 | 51.3* | -2.9 | 0.0
C#CCOCCOCCOCCNc1nc(N2CCN(C(=O)CCCCCCCCCCNC(=O)[C@@H](CCSC)n3cc(CCO)nn3)CC2)nc(N2CCN(C(=O)CCCCCCCCCCNC(=O)[C@H]([C@@H](C)CC)n3cc(CCCCN=C(N)N)nn3)CC2)n1 | · | · | · | 11.3* | 0.6
